D2 antagonist: antagonists of human D2 dopamine receptor. P14416. HEK293 TREx D2 cells, calcium flux, dopamine EC80. inhibition, % at 10 µM. hit rate 2% among 340,000. AID 485344; in the data active = inhibition above about 30%; inactive = below that, where a call was filed
Target sequence (P14416 whole entry, looked up): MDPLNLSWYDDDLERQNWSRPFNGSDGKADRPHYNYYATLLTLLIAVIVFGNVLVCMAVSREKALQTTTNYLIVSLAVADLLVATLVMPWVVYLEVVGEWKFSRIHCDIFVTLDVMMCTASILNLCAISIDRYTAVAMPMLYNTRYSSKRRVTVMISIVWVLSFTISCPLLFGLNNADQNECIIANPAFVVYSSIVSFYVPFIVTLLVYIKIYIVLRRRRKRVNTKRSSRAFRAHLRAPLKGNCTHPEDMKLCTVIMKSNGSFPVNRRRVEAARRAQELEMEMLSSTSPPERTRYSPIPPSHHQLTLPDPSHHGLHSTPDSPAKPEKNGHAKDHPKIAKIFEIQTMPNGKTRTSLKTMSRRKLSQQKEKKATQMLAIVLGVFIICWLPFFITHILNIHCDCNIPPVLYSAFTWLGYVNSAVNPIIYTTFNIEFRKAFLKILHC
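Dopamine at EC80 is the agonist stimulus; test compounds precede it by 180 s. Calcium flux read kinetically in a force-coupled, inducible HEK293 T-REx D2 cell line.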
D2 ag-1: activates the human D2 dopamine receptor. AID 624465. hit rate 0.084% among 360,000. DiscoveRx PathHunter D2 beta-arrestin, luminescence, 90 min; 100% = 57 uM dopamine signal. activation, % (no concentration beside the values); in the data active = activation above about 40%; inconclusive = between about 15% and that limit
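Agonist mode: compounds alone added to overnight-plated D2 PathHunter cells for 90 min at 37 C, with 57 uM final dopamine (EC100) defining full response. Beta-arrestin recruitment detected by chemiluminescent reagent, read after 1 h at ambient temperature.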
D2 PAM-1: human D2 receptor positive allosteric modulation; P14416; DiscoveRx D2 beta-arrestin cells, luminescence, 90 min; 100% = 57 uM dopamine signal; potentiation, % (no concentration beside the values); hit rate 0.23% among 360,000; in the data active = potentiation above about 50%; inconclusive = mostly about 30% to 49%
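PathHunter beta-arrestin assay in DiscoveRx D2 cells. Compounds were added with an EC20 of dopamine (50 nM final) for 90 min at 37 deg C. Luminescence was read 1 h after detection reagent, with 57 uM dopamine as the EC100 control.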
D2 ag-2: activates the human D2 dopamine receptor. P14416. HEK293 T-REx D2 cells, calcium flux agonist mode. activation, % at 2 µM. hit rate 0.53% among 340,000;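 active = activation over 3 SD above normal in the single-dose calcium agonist read, cut at about 30% in these data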
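Tetracycline-induced HEK293 T-REx cells with force-coupled D2 receptor, plated overnight at 30 C, loaded with no-wash calcium dye. After a 10 s baseline, compound was pin-added and calcium flux read kinetically for 180 s; calcium rises flagged agonists.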
D2 PAM-2: D2 dopamine receptor (human) potentiation; P14416; HEK293 T-REx D2, calcium flux, EC20 dopamine potentiation; potentiation, % at 10 µM; hit rate 0.34% among 340,000;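 active = potentiation over 3 SD above the plate norm, cut at about 30% in these data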
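Primary screen. Calcium kinetics in induced HEK293 T-REx D2 cells: compound pre-addition 180 s, EC20 dopamine, 180 s more.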
A number is an active result. Most compounds without a hit are left out; they make up all but 2.4% or so of the library.

For CCOc1ccc(S(=O)(=O)NCc2cccn2Cc2cccc(C)c2)cc1 the results were D2 ag-2 inactive and D2 PAM-2 inactive.
Screening Oc1ccc(NCc2ccccc2OCc2ccccc2)cc1 returned D2 antagonist inactive, D2 ag-1 inconclusive, D2 PAM-1 97, D2 ag-2 inactive and D2 PAM-2 inactive.
`O=C(CS(=O)(=O)c1cccc2nsnc12)NCc1ccc(Cl)cc1` gave D2 ag-2 inactive and D2 PAM-2 inactive.
For Cc1ccc(C)c(N2CCN(S(=O)(=O)c3ccc4oc(=O)c5ncn(C)c5c4c3)CC2)c1 the results were D2 ag-2 inactive and D2 PAM-2 inactive.
`CCNC(=S)N(CCc1c(C)[nH]c2ccc(OC)cc12)Cc1cccnc1` gave D2 antagonist inactive, D2 ag-1 inactive, D2 PAM-1 inactive, D2 ag-2 inactive and D2 PAM-2 33.
`O=C1c2ccccc2S(=O)(=O)c2cc(C(=O)N(c3ccccn3)c3ccccn3)ccc21` gave D2 antagonist inactive, D2 ag-1 inactive, D2 PAM-1 inconclusive, D2 ag-2 37 and D2 PAM-2 inactive.
O=S(=O)(Nc1c(O)ccc2ccccc12)c1ccccc1 was read as D2 ag-1 42 and D2 PAM-1 inactive.
O=[N+]([O-])c1ccc(NC2CCN(Cc3ccccc3)CC2)c([N+](=O)[O-])c1 was read as D2 antagonist inactive, D2 ag-1 inactive, D2 PAM-1 inactive, D2 ag-2 inactive and D2 PAM-2 inactive.
For CCOCCCn1c(SCC(=O)Nc2ccccc2Cl)nc2c(oc3ccccc32)c1=O the results were D2 ag-2 inactive and D2 PAM-2 inactive.
`CC1CCN(CCOCCSc2ccc(Cl)cc2)CC1` gave D2 antagonist 45, D2 ag-1 inactive, D2 PAM-1 inactive, D2 ag-2 inactive and D2 PAM-2 inactive.
COc1cc(NC(=O)C2CCC(=O)N2S(=O)(=O)c2ccc(C)cc2)cc(OC)c1 (stereo not given) was read as D2 antagonist inactive, D2 ag-1 inactive, D2 PAM-1 inactive, D2 ag-2 inactive and D2 PAM-2 inactive.
`COC(=O)c1nc2n(n1)C(c1cc(OC)ccc1OC)C(C(=O)Nc1ccc(C)cc1C)=C(C)N2` (stereo not given) gave D2 ag-2 inactive and D2 PAM-2 inactive.
Screening CCC1CCCN1Cn1cnc2c([nH]c3ccccc32)c1=O (stereo not given) returned D2 antagonist inactive, D2 ag-1 inactive, D2 PAM-1 inactive, D2 ag-2 inactive and D2 PAM-2 inactive.
`CC(=O)c1ccc(OC(=O)COc2ccccc2Cl)cc1` gave D2 antagonist 47.8, D2 ag-1 inactive, D2 PAM-1 inactive, D2 ag-2 inactive and D2 PAM-2 inactive.
`CC1=C(C)CC(C(=O)NC2CCCC2)C(C(=O)O)C1` (stereo not given) gave D2 antagonist inactive, D2 ag-1 inactive, D2 PAM-1 inactive, D2 ag-2 inactive and D2 PAM-2 inactive.
For COCCc1nn2c(=O)cc(COC(=O)C(c3ccccc3)c3ccccc3)nc2s1 the results were D2 PAM-2 inactive.
`COc1ccccc1Nc1nn2c(=O)c3ccc(C(=O)NCc4cccnc4)cc3nc2s1` gave D2 antagonist inactive, D2 ag-2 inactive and D2 PAM-2 30.
Screening CCC(Sc1nc2ccccc2c2nc(CCn3c(C)nc4ccccc43)nn12)C(=O)Nc1ccc(F)cc1 (stereo not given) returned D2 ag-2 inactive and D2 PAM-2 inactive.
CCCCNC(=S)N/N=C/c1ccc(C#N)cc1 was read as D2 antagonist 39, D2 ag-1 inactive, D2 PAM-1 inactive, D2 ag-2 inactive and D2 PAM-2 inactive.
`COc1ccccc1Nc1nn2c(=O)c3ccc(C(=O)NCCC4=CCCCC4)cc3nc2s1` gave D2 ag-2 inactive and D2 PAM-2 inactive.
`CCCNCC1COc2ccccc2O1` (stereo not given) gave D2 antagonist 33, D2 ag-1 inactive, D2 PAM-1 inactive, D2 ag-2 inactive and D2 PAM-2 inactive.
Screening O=C1c2ccccc2NC(c2cccs2)N1NS(=O)(=O)c1ccccc1 (stereo not given) returned D2 antagonist inactive, D2 ag-1 inactive, D2 PAM-1 inactive, D2 ag-2 inactive and D2 PAM-2 inactive.
CCc1cccc(-n2c(C)nc3c(cnn3-c3ccc(C)c(C)c3)c2=O)c1 was read as D2 ag-2 inactive and D2 PAM-2 inactive.
Screening Cc1ccc2nc(N3C(=O)C(O)=C(C(=O)c4ccco4)C3c3ccc(O)cc3)sc2c1 (stereo not given) returned D2 antagonist inactive, D2 ag-2 inactive and D2 PAM-2 inactive.
`COc1ccc2oc(=O)cc(CN3CCN(C(=O)c4ccccc4Br)CC3)c2c1` gave D2 ag-2 inactive and D2 PAM-2 inactive.
`O=S(=O)(c1cc(Cl)cc(Cl)c1)N1CCCC1c1nc2ccccc2s1` (stereo not given) gave D2 antagonist inactive, D2 ag-1 inactive, D2 PAM-1 inactive, D2 ag-2 inactive and D2 PAM-2 43.3.
Screening Cc1noc(C)c1S(=O)(=O)N1CCN(c2ccccc2)CC1 returned D2 antagonist 38, D2 ag-1 inactive, D2 PAM-1 inactive, D2 ag-2 inactive and D2 PAM-2 inactive.
`CC(=O)N1CCc2cc(Br)cc(S(=O)(=O)NCc3ccc(Cl)cc3)c21` gave D2 antagonist 68.1, D2 ag-1 inactive, D2 PAM-1 inactive, D2 ag-2 inactive and D2 PAM-2 inactive.
`COc1ccc(-n2c(N)c(-c3nc4ccccc4n3C)sc2=S)cc1` gave D2 antagonist 34, D2 ag-1 inactive, D2 PAM-1 inactive, D2 ag-2 inactive and D2 PAM-2 inactive.
For O=C(C1CC1)N1CCc2cc(Br)cc(S(=O)(=O)NCCCN3CCCC3)c21 the results were D2 antagonist 38.8, D2 ag-1 inactive, D2 PAM-1 inactive, D2 ag-2 inactive and D2 PAM-2 inactive.
Cc1cc2ccccc2c(=O)n1CC(=O)NCC(=O)N1CCN(c2ccccc2)CC1 was read as D2 antagonist 64.0, D2 ag-1 inactive, D2 PAM-1 inactive, D2 ag-2 inactive and D2 PAM-2 inactive.
O=C(O)c1ccccc1SCC(=O)N1c2ccccc2Sc2ccccc21 was read as D2 antagonist inactive, D2 ag-1 inconclusive, D2 PAM-1 62, D2 ag-2 inactive and D2 PAM-2 inactive.
Screening CCc1nnc(NC(=O)CSc2nnc(CNc3ccc(Cl)cc3)o2)s1 returned D2 antagonist 50, D2 ag-1 inactive, D2 PAM-1 inactive, D2 ag-2 inactive and D2 PAM-2 inactive.
For O=C(Cc1ccc(Cl)cc1)NCC(c1cccs1)S(=O)(=O)c1ccc(F)cc1 (stereo not given) the results were D2 ag-2 inactive and D2 PAM-2 inactive.

Bioassay records deposited in PubChem by National Center for Advancing Translational Sciences (NCATS).
